Data from PubChem BioAssay AID720664 (National Center for Advancing Translational Sciences (NCATS), 2013).
Records with an inconclusive call do not appear. The source made the active and inactive calls. Calls follow the shape of the dose curve; as a rule, active = well fitted inhibition curve with a large enough effect; inconclusive = small, poorly fitted or top-dose-only effect; inactive = flat fitted curve, though single readings scatter.

Target: Galactokinase (Homo sapiens) (UniProt P51570)
Assay: qHTS for Inhibitors of Human Galactokinase (GALK): SAR round 3
Conditions: ADP detection luminescence, 1 h; series mostly up to 57.5 µM
Text: Inherited deficiency of galactose-1-phosphate uridyltransferase (GALT) can result in a potentially lethal disorder called Classic Galactosemia (OMIM 230400). Several lines of evidence indicate that an elevated level of galactose-1-phosphate (gal-1-p), the product of galactokinase (GALK), is a major, if not sole, pathogenic mechanism in patients with classic galactosemia. Therefore, finding inhibitors of GALK is a potential novel therapy for this inherent metabolic disease and is the long term goal of this project. Active compounds observed in the qHTS GALK assay (AID: 1868) were cherry picked and re-screened for validation. GALK (provided by Kent Lai) was assayed using ATP and D-(+)-Galactose (Sigma-Aldrich cat# G0750) as substrates. Promega ADP-Glo technology was used to detect the ADP product formed after the kinase reaction. Kinase reactions with and without GALK were used as negative and positive controls together with Protein Tyrosine Phosphatase CD45 inhibitor (EMD Bioscience cat# 540215) which is shown to inhibit GALK activity. Decrease in activity corresponds to inhibition of the enzyme, the desired outcome for this assay. NIH Molecular Libraries Probe Production Network [MLPCN] NIH Chemical Genomics Center [NCGC] Grant: MH085689-01 PI Name: Kent Lai, University of Utah
Three uL/well of ATP-buffer solution (35 uM ATP, 20mM HEPES pH8.0, 5 mM MgCl2, 60 mM NaCl, 1 mM DTT, 0.01% BSA final concentration) was dispensed into 1536-well, assay plates (Greiner, solid white medium-binding plates) with Aurora Discovery BioRAPTR Flying Reagent Dispenser (FRD; Beckton-Dickenson). Compound and control solution (23 nL) was transferred to the assay plate using the Kalypsys 1536-pin tool apparatus. One uL/well GALK-galactose solution (5 nM GALK, 100 uM galactose, 20 mM HEPES pH8.0, 5 mM MgCl2, 60 mM NaCl, 1 mM DTT, 0.01% BSA final concentration) was then added using the FRD yielding a total kinase reaction volume of 4 uL/ well. After 1 hour of room temperature incubation, 4 uL Kinase-Glo Plus reagent was added for a final assay volume of 8 uL/well. Luminescence was detected with the ViewLux plate reader (Perkin Elmer, Waltham, MA) after 2 min incubation using a 1 sec exposure time and 2x binning.

Chain of Galactokinase (Homo sapiens) (P51570 whole entry, looked up): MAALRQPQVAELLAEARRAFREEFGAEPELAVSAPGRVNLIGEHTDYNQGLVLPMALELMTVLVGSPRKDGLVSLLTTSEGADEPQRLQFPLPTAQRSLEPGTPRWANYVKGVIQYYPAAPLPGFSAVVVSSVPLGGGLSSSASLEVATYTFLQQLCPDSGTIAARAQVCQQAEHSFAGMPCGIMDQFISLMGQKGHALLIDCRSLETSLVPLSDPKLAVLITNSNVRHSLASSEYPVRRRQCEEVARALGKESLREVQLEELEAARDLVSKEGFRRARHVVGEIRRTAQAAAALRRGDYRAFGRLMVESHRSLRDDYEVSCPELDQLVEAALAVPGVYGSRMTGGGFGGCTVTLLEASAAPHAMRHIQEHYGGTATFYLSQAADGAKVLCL

Potency, inactive:
O=C1CCCC2=C1C(c1ccc(F)cc1)N=C(Nc1nc3ccccc3o1)N2 (stereo not given), COc1ccc(C2N=C(Nc3nc4ccccc4o3)NC3=C2C(=O)CCC3)cc1 (stereo not given), O=C1CCCC2=C1C(c1[nH]ncc1Cl)N=C(Nc1ccccc1)N2 (stereo not given), CN1C(=O)NC(c2ccccc2Cl)C2=C1CCCC2=O (stereo not given), O=C1CCCC2=C1C(c1[nH]ncc1Cl)NC(=NCc1nccs1)N2 (stereo not given), O=C1CCCC2=C1C(c1[nH]ncc1Cl)NC(=S)N2 (stereo not given), O=C(Nc1ncc([S+](=O)([O-])N2CCOCC2)s1)c1cccc(Br)c1, CC1=C(C(=O)Nc2noc3ccccc23)C(c2nn(C)cc2Cl)N=C(Nc2nc3ccccc3o2)N1 (stereo not given), O=C1CCCC2=C1C(c1[nH]ncc1Cl)NC(=NCc1ccncc1)N2 (stereo not given), COc1cccc(C2N=C(Nc3nc4ccccc4o3)NC3=C2C(=O)CCC3)c1 (stereo not given), O=C1CCCC2=C1C(c1ccccc1Cl)N=C(c1ccccn1)N2 (stereo not given), O=C1CCCC2=C1C(c1cccnc1Cl)N=C(Nc1nc3ccccc3o1)N2 (stereo not given), O=C1CCCC2=C1C(c1[nH]ncc1Cl)N=C(Nc1nccs1)N2 (stereo not given), O=C1CCCC2=C1C(c1[nH]ncc1Cl)NC(=NCc1ncc[nH]1)N2 (stereo not given), O=C1CCCC2=C1C1(CCCOC1)N=C(Nc1nc3ccccc3o1)N2 (stereo not given), Cn1cnc(CN=C2NC3=C(C(=O)CCC3)C(c3[nH]ncc3Cl)N2)c1 (stereo not given), O=C1CCCC2=C1C(c1[nH]ncc1Cl)NC(=NCc1ccco1)N2 (stereo not given), O=C1CC(c2ccccc2)CC2=C1C1(CCCCC1)N=C(Nc1nc3ccccc3o1)N2 (stereo not given), O=C1CCCC2=C1C(c1[nH]ncc1Cl)NC(=NCCc1ccc(O)cc1)N2 (stereo not given), CC1=C(C(=O)NC2CC2)C(c2nn(C)cc2Cl)N=C(Nc2nc3ccccc3o2)N1 (stereo not given), O=C1CCCC2=C1C(c1[nH]ncc1Cl)N=C(Nc1cccnc1)N2 (stereo not given), O=C1CCCC2=C1[C@@]1(CCC(c3ccccc3)C1)N=C(Nc1nc3ccccc3o1)N2 (stereo not given in full), Cn1ncc(Cl)c1C1N=C(Nc2nc3ccccc3o2)NC2=C1C(=O)CCC2 (stereo not given), Cc1nc(Nc2nc3ccccc3o2)nc2c1CCCC2, O=C1CCCC2=C1C(c1ccccc1)N=C(Nc1nc3ccccc3o1)N2 (stereo not given), CC1=C(C(=O)Nc2nc3ccccc3s2)C(c2nn(C)cc2Cl)N=C(Nc2nc3ccccc3o2)N1 (stereo not given), Cc1cccc2oc(NC3=NC(c4[nH]ncc4Cl)C4=C(CCCC4=O)N3)nc12 (stereo not given), CCc1ccc2oc(=O)cc(CN3CCN(c4ccccc4F)CC3)c2c1, CC1=C(C(=O)n2ccc3ccccc32)C(c2ccccc2Br)N=C(Nc2nc3ccccc3o2)N1 (stereo not given), Cc1ccc2oc(NC3=NC(c4[nH]ncc4Cl)C4=C(CCCC4=O)N3)nc2c1 (stereo not given), Cc1nc(C2=NC(c3ccccc3Cl)C3=C(CCCC3=O)N2)cs1 (stereo not given), Cc1cccc(C2N=C(Nc3nc4ccccc4o3)NC3=C2C(=O)CCC3)c1 (stereo not given), CC1(C)CC(=O)C2=C(C1)NC(Nc1nc3ccccc3o1)=NC21CCCCC1, O=C1CCCC2=C1C(c1[nH]ncc1Cl)NC(=NCCc1cccnc1)N2 (stereo not given), CC1=C(C(=O)NC2CC2)C(c2[nH]ncc2Cl)N=C(Nc2nc3ccccc3o2)N1 (stereo not given), O=C1CCCC2=C1C(c1[nH]ncc1Cl)N=C(Nc1ccn[nH]1)N2 (stereo not given), Cc1nc(CN=C2NC3=C(C(=O)CCC3)C(c3[nH]ncc3Cl)N2)cs1 (stereo not given)

Potency, active:
CC1=C(C(=O)Nc2nncs2)C(c2[nH]ncc2Cl)N=C(Nc2nc3ccccc3o2)N1 (stereo not given) 12.2 µM, O=C1CCCC2=C1C(c1ccncc1Cl)N=C(Nc1nc3ccccc3o1)N2 (stereo not given) 19.3 µM, CC1=C(C(=O)Nc2ccon2)C2(CCCC2)N=C(Nc2nc3ccccc3o2)N1 17.2 µM
